Bioassay records deposited in PubChem by Center for Chemical Genomics, University of Michigan.
TAR Tat displ: HIV-1 TAR-Tat binding disruption | HIV-1 TAR RNA, Tat peptide displacement FRET; active compounds read high | z-score (no concentration beside the values) | hit rate 0.6% among 100,000 | AID 1259389; active means z-score of 3 or more in at least 2 runs
CDC25B-CDK2 inh: human CDC25B-CDK2/CyclinA binding inhibition | P30305+P24941 | HTRF CDC25B-CDK2/CyclinA binding, anti-His/anti-Flag; active compounds read high | z-score (no concentration beside the values) | hit rate 0.72% among 94,000 | AID 1259370; in the data active means z-score above about 3.2
Starred values were filed as active, the others as inactive; / = no result shown. An excerpt weighted towards active compounds, which were near 0.9% of everything screened.

SMILES | TAR Tat displ | CDC25B-CDK2 inh
CCc1ccc(S(=O)(=O)Nc2cc(-c3c(O)ccc4ccccc34)c(O)c3ccccc23)cc1 | / | 0.58
COc1cccc2c1c(NC(=O)c1cc3ccccc3s1)nn2C | / | -1.88
COCCNC(=O)Nc1cc2ccc(OC)cc2n1C | 0.06 | -0.97
CC(C)c1nnc(NC(=O)C(=O)c2c[nH]c3ccccc23)s1 | 2.02 | -1.28
c1ccc2c(-c3ccncc3)c[nH]c2c1 | 0.71 | /
CC(=O)Oc1cc2c(C(=O)NCC3CCCO3)c(C)oc2c2ccccc12 (centres undefined) | 1.29 | 2.34
CN(Cc1ccccc1)c1nnc(NC(=O)NCc2ccccc2)s1 | 7.97* | -1.3
CCCc1ccc(-c2ccc(C(N)=O)cc2)cc1 | / | -1.08
CCCCN(C)CCNS(=O)(=O)c1cc(Br)cc2c1N(C(C)=O)CC2 | / | 7.38*
O=C(O)c1cc(O)c2c(c1)[C@@H]([C@H]1c3cc(C(=O)O)cc(O)c3C(=O)c3c(O[C@H]4O[C@H](CO)[C@@H](O)[C@H](O)[C@H]4O)cccc31)c1cccc(O[C@H]3O[C@H](CO)[C@@H](O)[C@H](O)[C@H]3O)c1C2=O | 22* | /
N[C@H](CO)C(=O)O | / | -0.64
C=CCN1/C(=C/c2cc[n+](C)cc2)Sc2ccccc21 | 4.14* | 0.36
CCC(C)S(=O)(=O)c1oc(-c2cccs2)nc1S(=O)(=O)c1ccc(F)cc1 (centres undefined) | -0.99 | -2.97
CC1(C)CC(=O)C2=C(C1)Nc1ccccc1N(Cc1ccccc1)C2c1ccco1 (centres undefined) | -6.97 | /
CCN(CCS(=O)(=O)N1CCNCC1)S(=O)(=O)c1cc(C)ccc1C | 2.12 | /
O=c1cc(O)c2sc3nc(-c4ccncc4)ccc3c2[nH]1 | 15.2* | 2.5
CN(C)c1ccc(Nc2cc(N3CCOCC3)c3noc4c3c2C(=O)c2ccccc2-4)cc1 | -4.36 | -0.37
O=C(O)c1c[nH]c2ccc(S(=O)(=O)N3CCCC3c3ccco3)cc2c1=O (centres undefined) | 5.5* | -1.12
O=C(CCSc1ccccc1)Nc1nc(-c2cccs2)cs1 | 0.49 | /
CCC(C)NC(=O)Cn1ncc2c3ccccc3n(C)c2c1=O (centres undefined) | 1.97 | -0.74
Cc1cc(=O)n2[nH]c(C)c(-c3ccc(Cl)cc3)c2n1 | / | -3.7
CC(C)OC(=O)C(C(=O)C(F)(F)F)c1cc(NS(=O)(=O)c2ccccc2)c2ccccc2c1O (centres undefined) | / | -0.59
O=C1CC(c2ccco2)CC2=C1C(c1ccccc1)C1=C(N2)c2ccccc2C1=O (centres undefined) | 0.01 | 12.3*
COc1ccc(-c2nnc3c4cc5c(cc4n(Cc4ccccc4)cc2-3)OCCO5)cc1OC | 0.88 | 2.05
O=C(O)CCC(=O)NCC(=O)c1ccc(F)cc1 | / | -2.2
SMILES | TAR Tat displ | CDC25B-CDK2 inh
O=S(=O)(c1ccc(-c2csnn2)cc1)N1CCOCC1 | / | -1.9
CC1CCC(NS(=O)(=O)c2ccc3[nH]c(=O)ccc3c2)CC1 (centres undefined) | 32* | /
NC(CO)C(=O)NNCc1ccc(O)c(O)c1O (centres undefined) | 13.3* | -1.46
CCCn1c(=O)oc2cc(NS(=O)(=O)c3cnc[nH]3)ccc21 | 0.84 | /
CSc1ccc(C2CC(=O)N3CN(c4ccc(C)cc4)CSC3=C2C#N)cc1 (centres undefined) | -3.11 | 5.48*
COc1cccc(Cn2cc3c(-c4ccc(OC)c(OC)c4)nnc-3c3cc4c(cc32)OCCO4)c1 | 5.09* | 2.8
CC(C)(C)c1nc2scc(-c3ccccc3)c2c(=O)o1 | 1.12 | 5.93*
CC(C)Oc1ccccc1C1CC(=O)Nc2nc(SCc3ccccc3Cl)[nH]c(=O)c21 (centres undefined) | 0.73 | -2.88
Cc1cccc(Cn2cc3c(=O)[nH]nc-3c3cc(F)ccc32)c1 | 1.6 | 1.11
O=C(Nc1ccc2c(c1)OCCO2)C1CCN(S(=O)(=O)c2ccc(Br)cc2)CC1 | 1.57 | 4.57*
COc1ccccc1C1Nc2cccc3cccc(c23)N1 | 4.01 | -0.15
CNc1ccc2cccc(Oc3ccc4cccc(O)c4n3)c2n1 | / | -1.59
CCc1ccc(N2CC(O)=C(c3nc4ccccc4[nH]3)C2=N)cc1 | 0.81 | 0.29
COc1ccc(C2CC(=O)N3CN(C(C)c4ccccc4)CSC3=C2C#N)cc1 (centres undefined) | -1.92 | 5.31*
CSc1ccc(C2CC(=O)N3CN(c4ccccc4C)CSC3=C2C#N)cc1 (centres undefined) | 0.58 | 14.6*
Cc1nn(-c2ccccc2)c2c1N(CC(=O)NCC1CCCO1)C(=O)CS2 (centres undefined) | -0.93 | /
Cc1c(Br)sc(Br)c1-c1ccccc1 | / | -1.15
CSc1nc2ccccc2c(=O)n1CC1CCCCC1 | / | -0.23
Cc1cc2c3c([nH]c2cc1S(=O)(=O)Nc1ccc(S(N)(=O)=O)cc1)CCCC3=O | 10.8* | /
Cc1ccc(-c2csc(Nc3ccccn3)n2)cc1 | 0.8 | -0.98
C=CCN1/C(=C/c2cccc[n+]2C)Sc2ccccc21 | 6.74* | 0.99
CCn1c(=O)/c(=C2\Sc3ccccc3N2C)s/c1=C\c1cccc[n+]1C | 1.01 | /
CC(C)(C)C1CCC2(CC1)SCC(=O)N2c1ccc(Br)cc1 (centres undefined) | / | -0.53
O=C(CCc1nnc2ccc(N3CCCC3)nn12)Nc1ccc(Cl)cn1 | 0.91 | /
CN(C)CCCNc1cc(N2CCOCC2)c2noc3c2c1C(=O)c1ccccc1-3 | 12.2* | -2.63
SMILES | TAR Tat displ | CDC25B-CDK2 inh
CCOC(=O)CC(=O)CSc1nc(N)c2c(C)c(C)sc2n1 | -1.55 | -0.37
C[C@@H]1O[C@@H](OC2O[C@@H](COc3cc(O)c4c(=O)cc(-c5ccc(O)cc5)oc4c3)[C@@H](O)[C@@H](O)[C@@H]2O)[C@H](O)[C@H](O)[C@H]1O (some centres undefined) | 1.16 | /
Nc1ncccc1NC(=O)CCC(=O)O | 0.11 | 14.4*
CSc1ccc(NC(=O)NCCN2CCc3ccccc3C2)cc1 | 1.53 | 12.7*
O=C1/C(=C\c2ccc(O)c(O)c2)Oc2c1ccc(O[C@@H]1O[C@H](CO)[C@@H](O)[C@H](O)[C@H]1O)c2O | 16.1* | /
COc1ccc(S(=O)(=O)NCc2c(F)cccc2Cl)cc1OC | / | -1.82
COc1ccccc1N1CSC2=C(C#N)C(c3ccc(SC)cc3)CC(=O)N2C1 (centres undefined) | -1.41 | 4.61*
COc1ccc(-c2cc3c4c(C)n(Cc5ccc6c(c5)OCO6)c(C)c4c(C)nn3c2)cc1 | -0.06 | -1.71
O=c1[nH]c(SCc2c(F)cccc2Cl)nc2c1CCC2 | 8.61* | -1.86
CC(C)N(C(=O)c1ccc2snnc2c1)C(C)C | 3.32 | -2.63
CCCCC(CC)CN1CC(O)=C(c2nc3ccc(C)cc3[nH]2)C1=N (centres undefined) | 2.1 | -1.33
O=C(O)CN(CC(=O)O)S(=O)(=O)c1ccccc1 | 16.5* | /
CC(C)NC[C@H](O)c1ccc(O)c(O)c1 | / | 0.23
CCc1ccc(S(=O)(=O)Nc2cc(Br)c(O)c3ccccc23)cc1 | / | 17.9*
CNc1nc2cccnc2s1 | / | 8.24*
CC(NC(=O)c1cnc2sc3c(n2c1=O)CCCC3)c1ccccc1 (centres undefined) | 1.7 | /
O=C1C[C@@H](c2ccc(O)c(O)c2)Oc2cc(O[C@H]3O[C@@H](CO)[C@H](O)[C@@H](O)[C@@H]3O)cc(O)c21 | 3.17 | /
CSC1=NCCN1S(=O)(=O)c1ccc(C)cc1C | -0.37 | -0.28
CC1CCCC(NC(=O)C2CCCN(S(=O)(=O)c3cccc4cccnc34)C2)C1C (centres undefined) | 1.29 | -1.68
CC(C)C(=O)N(c1ccc2oc(=O)sc2c1)S(=O)(=O)c1cccs1 | 0.34 | -2.75
CCN1C(=O)Cc2cc(NS(=O)(=O)c3cc(F)ccc3F)ccc21 | 0.67 | /
O=C(NCCN1CCc2ccccc2C1)Nc1ccccc1F | -0.3 | -0.6
CCCS(=O)(=O)N1CCCc2ccc(NS(C)(=O)=O)cc21 | 0.27 | /
